# From PubChem BioAssay AID1671194 (National Center for Advancing Translational Sciences (NCATS), 2021)
# Screen size: about 140,000 compounds; about 240 (0.17%) were called active. Where a call stands in place of a potency, no number is given. About 9% were inconclusive and are not listed. The call rests on the fitted dose curve; in most records, active means well fitted inhibition curve with a large enough effect; inconclusive means small, poorly fitted or top-dose-only effect; inactive means no such curve, though single readings can be large or run the other way. Many of the other results were omitted from the sample, so actives are more common in it than they were.
# Assay: Primary qHTS assay for inhibitors of alpha-synuclein gene (SNCA) expression; further: nearly all actives have a fitted effect of over 45% in size
# Details: HEK-293 SNCA-luciferase knock-in, luminescence, 24 h; series mostly up to 57.2 µM
# Text: Assay Submitter (PI): Daniel R. Scoles Ph.D.
# Department of Neurology, University of Utah, Salt Lake City, Utah
# Accumulation of alpha-synuclein is a main underlying pathological feature of Parkinson's disease (PD) and alpha-synucleinopathies, for which lowering expression of the alpha-synuclein gene (SNCA) is a potential therapeutic avenue. Using a cell-based luciferase reporter of SNCA expression we performed a quantitative high throughput screen (qHTS) of 155,885 compounds in dose response. The screening assay was generated using genome editing to insert the luciferase gene downstream and in frame of the SNCA gene in HEK-293 cells (1). A viability counterscreen using GF-AFC was used to eliminate cytotoxic and false positive compounds. After in silico analysis (clustering, removal of frequent hitter nuisance chemotypes), inhibitor compounds from the primary screen were selected for follow up and re-tested at 11-doses in the SNCA-luc cells (luciferase and GF-AFC confirmation), and in CMV-luc expressing cell line to flag general transcriptional repressors.
# Described herein are the results of the primary screen for SNCA inhibitors; decrease in luciferase signal (inhibition of the SNCA gene expression) is the desired output for this assay.
# 1. Dansithong, W., Paul, S., Scoles, D. R., Pulst, S. M., and Huynh, D. P. (2015) Generation of SNCA Cell Models Using Zinc Finger Nuclease (ZFN) Technology for Efficient High-Throughput Drug Screening. PLoS ONE 10, e0136930.
# SEQUENCE No. (e.g., 1, 2, 3, etc.); […] (e.g., Cells, Incubation, Reagent, etc.); VALUE; DESCRIPTION
# 1; Cells; 4 uL; Dispense 1500 HEK-293-SNCA-luc cells/well into Greiner 1536-well white / solid bottom tissue culture treated plate. The plate was covered with metal lids with gas-exchange holes.
# 2; Incubate; 24 hours; Incubate at 37C, 5% CO2, 95% RH.
# 3; Compounds; 23 nL; Compounds and controls were transferred via a Kalypsys Pin Tool (Wako USA) equipped with a 1536-slotted pin array. The plate was covered with metal lids with gas-exchange holes.
# 4; Incubate; 24 hours; Incubate at 37C, 5% CO2, 95% RH.
# 5; Dispense; 1 uL; Dispense Gly-Phe-7-amino-4-trifluoromethylcoumarin (GF-AFC, prepared at 125 uM in PBS) was added. The plate was covered with metal lids with gas-exchange holes.
# 6; Incubate; 30 min; Incubate at 37C, 5% CO2.
# 7; Detector; Fluorescence; Measure fluorescence with ViewLux microplate reader (PerkinElmer) equipped with 405/10 excitation and 540/25 emission filters.
# 8; Dispense; 3 uL; Dispense ONE-Glo ([…]) lucifase detection reagent was added to each well. Plates were covered with metal lids with gas-exchange holes.
# 9; Incubate; 15 min; Incubate at room temperature.
# 10; Detector; Luminescence; Measure luminescence with ViewLux microplate reader (PerkinElmer) equipped with clear filters.
# NOTES (numbers refer to sequence above)
# 1; HEK-293-SNCA-luc were cultured and suspended in phenol-red free DMEM (4.5 g/L glucose, 25 mM HEPES, cat #21063 (Thermo)).
# 3; Compounds were added to the assay plate in an 11-point intra plate dose response, 1:3 titration in DMSO with a final concentration range of […]. Vehicle-only plates, with DMSO being pin-transferred to every well, were inserted at the beginning of screening runs to confirm expected assay performance. […]
# 10; Signals were analyzed, and dose-response curves were fit using the Hill equation. […]
# Potency means the concentration at half of the fitted maximal effect.
row,SMILES,Potency
1,Cc1nc(-c2ccc(C(F)(F)F)cc2)cc([C@H]2CN3CC[C@H]2C[C@@H]3CNC(=O)C2CCC2)n1,inactive
2,CC[C@H]1C=CC=CC[C@@H](C)[C@H](O)[C@@](C)(O)C(=O)[C@@H](C)[C@H](O)[C@@H](C)C(=O)[C@@H](C)[C@H](O)[C@@H](C)C=CC(=O)O[C@@H]2[C@@H](C)[C@H](CC1)O[C@]1(CC[C@H](C)[C@H](C[C@@H](C)O)O1)[C@H]2C,1710 nM (active)
3,CC(=Cc1csc(C)n1)[C@@H]1C[C@H]2O[C@]2(C)CCC[C@H](C)[C@@H](O)[C@@H](C)C(=O)C(C)(C)[C@@H](O)CC(=O)O1,inactive
4,CCOC(=O)[C@H]1CN(C(=O)NC2CCCC2)[C@]2(C)C(=O)Nc3ccccc3[C@H]12,inactive
5,CN(Cc1ccccc1)C[C@H]1CN2CC[C@H]1C[C@@H]2CNC(=O)Nc1ccsc1,inactive
